Screening results from PubChem BioAssay.
The list is not random: actives were taken first. Their share in the collection is about 11%.
HSD17B inhib: qHTS Assay for Inhibitors of HSD17B4, hydroxysteroid (17-beta) dehydrogenase 4. 3-hydroxyacyl-CoA dehydrogenase type-2 (Homo sapiens), Q99714. recombinant HSD17B10, NADH fluorescence kinetic. Potency, µM (titrated, usually from 57.1 µM), for the others: at the highest dose activity change, negative = inhibition, actives largely listed as inhibitors. 75,000 tested, 7.6% active. AID 893, 2007;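 also: the protocol describes HADH2 (HSD17B10) and not the HSD17B4 of the title; nearly all actives have a fitted effect of over 70% in size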
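Activity followed as NADH fluorescence increase (ex 360, em 450 nm) every 30 seconds for 4 min, using final 90 uM beta-hydroxybutyryl CoA and 1 mM NAD+. Recombinant His-tagged enzyme, 20 nM, pH 9.0 Tris buffer, 15 min compound preincubation.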
ALOX15 inhib: qHTS Assay for Inhibitors of 15-hLO (15-human lipoxygenase). Polyunsaturated fatty acid lipoxygenase ALOX15 (Homo sapiens), P16050. purified 15hLO-1, xylenol orange hydroperoxide absorbance. Potency, µM (highest dose often 57.1 µM), for inactives: at the top dose activity change, negative = inhibition, actives largely listed as inhibitors. 74,000 tested, 1.4% active. AID 887, 2007; also: nearly all actives have a fitted effect of over 55% in size
Target sequence (P16050 whole entry, looked up): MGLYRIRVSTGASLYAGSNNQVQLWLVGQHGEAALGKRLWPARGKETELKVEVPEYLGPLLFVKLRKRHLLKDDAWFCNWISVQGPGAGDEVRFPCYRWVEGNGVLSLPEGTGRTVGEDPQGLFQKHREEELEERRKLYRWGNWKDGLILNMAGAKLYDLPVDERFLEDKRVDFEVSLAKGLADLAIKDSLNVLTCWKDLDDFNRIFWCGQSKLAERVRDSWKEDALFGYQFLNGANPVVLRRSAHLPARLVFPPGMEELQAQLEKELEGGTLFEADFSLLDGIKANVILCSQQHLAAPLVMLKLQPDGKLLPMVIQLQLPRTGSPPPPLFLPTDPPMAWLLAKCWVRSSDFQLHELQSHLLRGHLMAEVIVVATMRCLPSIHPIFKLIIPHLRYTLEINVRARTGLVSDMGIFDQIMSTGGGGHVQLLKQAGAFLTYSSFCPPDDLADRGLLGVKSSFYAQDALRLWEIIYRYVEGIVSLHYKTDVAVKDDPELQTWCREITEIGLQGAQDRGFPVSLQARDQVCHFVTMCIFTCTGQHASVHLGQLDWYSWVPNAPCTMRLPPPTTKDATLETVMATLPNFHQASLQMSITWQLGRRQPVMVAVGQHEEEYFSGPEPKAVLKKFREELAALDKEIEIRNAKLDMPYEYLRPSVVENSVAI
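Readout: Fe(III)-xylenol orange absorbance, 573-to-405 nm ratio as reaction progress. Enzyme 40 nM purified human 15hLO-1, substrate 50 uM arachidonic acid, 6 min RT after 15 min compound preincubation; Hepes pH 7.5 buffer with Triton X-100.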
ERK AVP block: qHTS Assay for Inhibitors of the ERK Signaling Pathway using a Homogeneous Screening Assay. HEK293-V1b, vasopressin-stimulated pERK AlphaScreen. Potency, µM (top dose mostly 57.5 µM), for the others: at the highest dose activity, negative = inhibition, most hits filed as inhibitors. 72,000 tested, 0.99% active. AID 995, 2007; also: nearly all actives have a fitted effect of over 55% in size
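HEK293 cells stably expressing V1b receptor, preincubated 30 min at 37 °C with compound, then stimulated 5 min with 25 nM vasopressin. Phospho-ERK by AlphaScreen SureFire after 5 h RT; normalized to DMSO and vasopressin; AC50 by Hill fit.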
PK Bst: Pyruvate Kinase. purified pyruvate kinase, luminescence ATP production; ribose 5-phosphate activator present at AC10. Potency, µM. 51,000 tested, 1.2% active. AID 361, 2006; in the data active = potency below about 11 µM; inconclusive = mostly about 12 µM to 25 µM;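 the screen sought inhibitors and activators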;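 also: scaled between full activation by ribose 5 phosphate and full inhibition by luteolin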
HADH2 inh: qHTS Assay for Inhibitors of HADH2 (Hydroxyacyl-Coenzyme A Dehydrogenase, Type II). 73,000 tested, 3.4% active. recombinant HADH2, NADH fluorescence, beta-hydroxybutyryl-CoA. Potency, µM (highest dose often 57.1 µM), for inactives: at the highest dose activity change, negative = inhibition, hits mostly inhibitors. 3-hydroxyacyl-CoA dehydrogenase type-2 (Homo sapiens), Q99714; also: nearly all actives have a fitted effect of over 60% in size
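Buffer 100 mM Tris-HCl pH 9.0/0.01% Tween-20; HADH2 20 nM; NAD+ 1 mM; beta-hydroxybutyryl-CoA 90 uM (all final). 15 min cpd preincubation, RT.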
FLuc inh: qHTS Assay for Inhibitors of Firefly Luciferase; 72,000 tested, 2.2% active; Potency, µM (doses to about 57.1 µM), for inactives: top-dose activity change, negative = inhibition, usual class: inhibitors; purified firefly luciferase, luminescence, 8 min; AID 411, 2009; Luciferin 4-monooxygenase (Photinus pyralis), P08659; also: nearly all actives have a fitted effect of over 40% in size
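Compounds were tested as concentration series (qHTS) against purified P. pyralis luciferase with luciferin and 10 uM ATP in 50 mM imidazole pH 7.2, 50 mM KCl, 7 mM MgCl2, 0.01% Tween 20, 0.05% BSA. Luminescence was read after 8 min at ambient temperature.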
Numbers without * were called inactive; i = inactive; ? = inconclusive; . = no result shown; ! = not active in a repeat; [ ] = dose if it differs, or a comment. Unless noted, calls follow the shape of the dose curve; as a rule, active = well fitted curve in the direction sought with a large enough effect; inconclusive = small, poorly fitted or top-dose-only effect, or another doubt; inactive = no such curve, though single readings can be large; an effect the other way counts as inactive or inconclusive. Unless noted, % is scaled to controls: 0 for no effect and ±100 for the full control effect; potency is read from the fitted curve at half-maximal effect.

SMILES | HSD17B inhib | ALOX15 inhib | ERK AVP block | PK Bst | HADH2 inh | FLuc inh
C=CCN1CCN(c2nc3ccccc3nc2C#N)CC1 | -3% | -12%[25.6 µM] | -3% | . | -2% | 0%
CC(C)(C)c1ccc(-c2nnc(SCC(=O)O)n2N)cc1 | 1% | 7% | 15% | . | -17% | 16µM*
C(CCc1nnc2c(n1)CCCC2)Cc1nnc2c(n1)CCCC2 | 2%[11.4 µM] | 6%[11.4 µM] | -13%[11.5 µM] | . | -2%[11.4 µM] | 1%[11.4 µM]
COc1ccc2oc(=O)cc(C)c2c1 | 32µM* | 22% | 7% | >57 | 11% | -2%
Cc1cccn2c(=O)c3cc(C(=O)N4CCc5ccccc5C4)n(C)c3nc12 | 3.2µM* | 1% | 22% | >57 | ? | 2%
O=C1C=C(Nc2nc(C(=O)O)cc(=O)[nH]2)c2ccccc2C1=O | 3%[11.4 µM] | 2%[11.4 µM] | 4%[11.5 µM] | . | -3%[11.4 µM] | 4%[11.4 µM]
CC(CCc1ccccc1)NC(=O)C1CCCN(C(=O)c2cc3sccc3n2C)C1 (stereo not given) | -12% | -14% | 25µM* | >57 | 2% | 1%
COC(=O)c1[nH]c2ccc(C)cc2c1NC(=O)Nc1ccccc1OC | 337% | 25µM* | -5% | >57 | 142% | -2%
NC(=O)C1CCCN(C(=O)Nc2cccc3ccccc23)C1 (stereo not given) | 16µM* | -4% | -2% | >57 | ? | 6%
O=C(Nc1ccccc1)N1CC2(CCN(C(=O)c3ccco3)CC2)C1 | -4% | 7% | 12% | . | -5% | 1%[11.4 µM]
O=C(Nc1cccc(Oc2ccc3c(c2)C(=O)NC3=O)c1)c1ccco1 | 5% | 16µM* | -28% | ? | 1% | 2%
O=C(c1ccc(N2CCOCC2)nc1)N1CCOCC1 | -28% | -2% | -6% | >57 | 1% | 3%
CCCc1cc(C(=O)Nc2nccs2)cs1 | -5% | -4% | -29% | ? | 4% | 7.9µM*
O=C(Nc1ccc(CN2CCOCC2)cc1)c1cc2ccccn2n1 | 8% | 4% | ? | . | 4% | 4µM*
COc1cc(C(=O)Nc2cc(-c3nc4cc(C)ccc4o3)ccc2C)cc(OC)c1OC | ? | 3% | -19% | . | 19% | 1µM*
Cc1ccc2cc(CN(Cc3ccco3)C(=O)c3cccs3)c(=O)[nH]c2c1 | 32µM* | ? | -16% | >57 | ? | -2%
CCCCN(Cc1cc2cc(OC)ccc2[nH]c1=O)C(=O)c1ccco1 | 25µM* | ? | -8% | >57 | 12% | 1%
CC(C)c1cc(C(=O)Nc2ccc3c(c2)OCO3)no1 | -6% | -11% | -6% | . | 0% | 7.9µM*
COc1ccc(C(=O)Nc2cccc(C)c2)cc1 | 3% | -4%[11.4 µM] | -20% | . | 5%[11.4 µM] | 6.3µM*
O=C1c2c(O)cc(O)cc2O[C@@H](c2ccc(O)c(O)c2)[C@H]1O | 6% | 13µM* | 37% | . | 5µM* | 4%
CN1CCN(c2ncncc2-c2ccc(N(C)C)cc2)CC1 | ? | -17% | ? | . | ? | 0%[2.29 µM]
COC(=O)c1ccccc1 | 6% | 0% | 5% | . | -5% | .
COc1cc(C(Nc2ccccn2)c2ccc3ccc(C)nc3c2O)cc(OC)c1O (stereo not given) | 13µM* | 13µM* | 26% | >57 | ? | -15%
Cc1c2c(n3c(nc4ccccc43)c1C#N)N(Cc1ccccn1)CC2 | 25µM* | 10% | -19% | >57 | 23% | -3%
CCCn1c(=O)[nH]c2nc(-c3ccc(S(=O)(=O)O)cc3)[nH]c2c1=O | 13µM* | ? | -25% | . | ? | 1%
SMILES | HSD17B inhib | ALOX15 inhib | ERK AVP block | PK Bst | HADH2 inh | FLuc inh
COC(=O)[C@H](Cc1ccccc1)NC(=O)[C@H]1C[C@@H]1[C@H](NC(=O)OCc1ccccc1)c1ccccc1 | 8% | -3% | -14% | . | 19% | .
O=C(Oc1ccccc1)N1CCC2(CCCN(c3ccccn3)C2)CC1 | 25µM* | -7% | 4% | . | -9% | 0%[11.4 µM]
O=C(Oc1ccc(/C=N/O)cc1)c1ccccc1 | 6% | 1% | 1% | . | -5% | ?
O=C(c1cnccn1)N1CCC[C@@]2(CCN(c3cccc(-c4ccccc4)c3)C2)C1 | -2% | -28% | ? | . | 1% | -2%[11.4 µM]
Cc1cc(NC(=O)Nc2ccc3c(ccn3C)c2)sn1 | -11% | -7%[25.6 µM] | ? | . | -7% | 32µM*!
NC(=O)c1ccccc1-c1nc(-c2ccccc2)no1 | 6% | 4% | -2% | . | -5% | -27%
CC1(C)Cc2nc3oc4c(NCc5ccccc5)ncnc4c3cc2CO1 | 25µM* | -5% | -23% | >57 | ? | 0%
CCCn1nnc(NC(=O)c2ccco2)n1 | 7% | 9% | -9% | >57 | 9% | -5%
COc1ccc(-n2c(-c3ccco3)n[nH]c2=S)cc1 | 25µM* | -14%[11.4 µM] | -18% | . | -9%[11.4 µM] | 0%
COc1ccc(CCNS(=O)(=O)c2cn(C)c(=O)n(C)c2=O)cc1OC | 32µM* | 6% | . | . | ? | 3%
O=C(O)c1cnc2ccccc2n1 | -30% | 20µM* | -1% | >57 | 6.3µM* | 1%
CCOC(=O)c1c(N)sc(=S)c2c1CCC2 | . | . | . | >26 | . | -1%[25.5 µM]
CN(C)Cc1c(O)ccc2occ(C(=O)c3ccccc3)c12 | -6% | 2% | -21% | >57 | -9% | -1%
CNc1ncnc2ccc(-c3cccc(OC)c3)cc12 | ? | 10% | -22% | . | 16% | 2%[2.29 µM]
COc1ccc(Oc2ncc3nc(C)c(=O)n(C4CC4)c3n2)cc1 | 4% | 3% | -13% | . | -10% | 0%[11.4 µM]
CCCCCCN | 0% | -1% | -10% | . | 5% | .
O=C1CC(c2ccc(O)c(O)c2)Oc2cc(O)cc(O)c21 (stereo not given) | ? | 10µM* | ? | . | . | .
COc1cccc2c(=O)c(C(=O)NCc3cccs3)c[nH]c12 | 25µM* | -2% | -7% | i | ? | ?
COc1ncc2nc(-c3cccs3)c(=O)n(Cc3ccc(F)cc3)c2n1 | 3.2µM* | -13% | 13% | . | 11% | -12%[11.4 µM]
COc1ccc(C2C3=C(CC(C)(C)CC3=O)N(CCN3CCOCC3)C3=C2C(=O)CC(C)(C)C3)cc1 | 32µM* | -2% | 8% | >57 | -23% | -2%
O=c1oc2ccc(Br)cc2cc1-c1nc2ccccc2o1 | -4% | 1% | -7% | >57 | 4% | -2%
